From PubChem BioAssay
PI5P4Ka inh: qHTS for Inhibitors of phosphatidylinositol 5-phosphate 4-kinase (PI5P4K); 330,000 tested, 1.2% active; max response, %; Phosphatidylinositol 5-phosphate 4-kinase type-2 alpha (Homo sapiens), P48426; AID 652105, 2013; PI5P4Kalpha enzyme, ADP-Glo luminescence, 60 min; active compounds read low; active = max response of -50% or lower; inconclusive = between -30% and -50%; inactive = -30% or higher; also: value at the top dose of about 77 µM; % is scaled to controls: 0 for no effect and ±100 for the full control effect
Target sequence (P48426 whole entry, looked up): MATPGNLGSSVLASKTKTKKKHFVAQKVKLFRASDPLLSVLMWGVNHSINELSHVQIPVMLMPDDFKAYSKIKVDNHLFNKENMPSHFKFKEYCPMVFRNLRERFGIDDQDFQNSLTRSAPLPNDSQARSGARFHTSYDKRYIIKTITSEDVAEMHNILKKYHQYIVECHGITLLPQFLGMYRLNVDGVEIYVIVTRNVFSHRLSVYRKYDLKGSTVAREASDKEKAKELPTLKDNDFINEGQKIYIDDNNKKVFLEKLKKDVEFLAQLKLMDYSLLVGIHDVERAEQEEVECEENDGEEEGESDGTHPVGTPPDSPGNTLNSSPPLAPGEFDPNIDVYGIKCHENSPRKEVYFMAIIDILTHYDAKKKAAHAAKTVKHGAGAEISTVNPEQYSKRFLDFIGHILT
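Reactions run in 0.038 M HEPES pH 7.4, 0.28 mM EGTA, 0.1% CHAPS and 5% DMSO, with PI5P4Kalpha, substrate, compound and 5 microM ATP final, one hour at room temperature. Readout is ADP-Glo luminescence.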
VDR inhibitor: Inhibitors of the vitamin D receptor (VDR): qHTS; Vitamin D3 receptor (Homo sapiens), P11473; VDR-SRC2-3 peptide fluorescence polarization, 2 h; Potency, µM, inactives show max response, negative = inhibition, usual class: inhibitors; 400,000 tested, 0.93% active; also: potency is read from the fitted curve at half-maximal effect; % is scaled to controls: 0 for no effect and ±100 for the full control effect
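Signal is fluorescence polarization, reporting how far test compounds block the interaction of VDR with the SRC2-3 coregulator peptide after a 2 h room-temperature incubation.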
PLK1 PBD inh: qHTS for Inhibitors of PLK1-PDB (polo-like kinase 1 - polo-box domain): Primary Screen | Serine/threonine-protein kinase PLK1 (Homo sapiens), P53350 | Plk1 PBD binding of FITC phosphopeptide, fluorescence polarization | AID 720504, 2013 | Potency, µM, for the others: max response, negative = inhibition, most hits filed as inhibitors | 360,000 tested, 2.8% active; also: potency is read from the fitted curve at half-maximal effect; series mostly up to about 57 µM; % is scaled to controls: 0 for no effect and ±100 for the full control effect; nearly all actives have a fitted effect of over 65% in size
Rango release inh: qHTS Assay for Inhibitors of RanGTP induced Rango (Ran-regulated importin-beta cargo) - Importin beta complex dissociation; AID 540253, 2011; Potency, µM (highest dose often 46.1 µM), for the others: top-dose activity change, negative = inhibition; Biochemical FRET Rango-importin beta, RanGTP-induced dissociation; 340,000 tested, 0.071% active; Snurportin-1 (Homo sapiens) + GTP-binding nuclear protein Ran (Homo sapiens) + Importin …; calls by dose curve; also: potency is read from the fitted curve at half-maximal effect; % of control where 0% means no effect; nearly all actives have a fitted effect of over 45% in size
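Quantitative HTS using a FRET biosensor: 0.1 uM Rango, 0.25 uM importin beta, 0.6 uM Ran, 2 mM GTP, 0.2 uM RCC1 final, PBS with DTT, Tween-20 and BSA. Post-read taken 45 min after Ran addition.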
KAT2A inh: qHTS Assay for Inhibitors of GCN5L2 | Histone acetyltransferase KAT2A (Homo sapiens), Q92830 | GCN5L2 HAT assay, ThioGlo1 CoA-SH fluorescence | Potency, µM (doses to about 58.9 µM), inactives show at the highest dose activity change, negative = inhibition, usual class: inhibitors | 390,000 tested, 0.21% active | AID 504327, 2011; also: potency is read from the fitted curve at half-maximal effect; % is scaled to controls: 0 for no effect and ±100 for the full control effect
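Preincubate 20nM GCN5L2 with compound 15 min, RT → add 50uM ThioGlo1 + 75uM H3(1-25) + 70uM acetyl-CoA → read fluorescence 0 and 20 min. Primary qHTS; fluorescent artifacts likely.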
Rango complex inh: qHTS Assay for Inhibitors of Rango (Ran-regulated importin-beta cargo) - Importin beta complex formation. Importin subunit beta-1 (Homo sapiens), Q14974. Rango CFP/YFP FRET sensor + importin beta, 45 min. Potency, µM (top dose mostly 92.2 µM), for the others: at the highest dose inhibition of complex formation. 340,000 tested, 0.031% active. AID 540263, 2011; calls by dose curve;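 also: potency is read from the fitted curve at half-maximal effect; 0% = DMSO wells and 100% = buffer wells lacking importin beta; nearly all actives have a fitted effect of over 15% in size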
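FRET biosensor (snurportin 1 IBB flanked by EYFP and cerulean), 50 nM, with compound 5 min, then 0.125 microM importin beta in PBS, 1 mM DTT, 0.02% Tween-20, 0.1% BSA. CFP/YFP ratio read after 45 min at room temperature; pre-read flags interference.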
* hit, by the source's call. In the library only some 3.6% were active in any assay of this set; here they are far more common. Unless noted, calls follow the shape of the dose curve; as a rule, active = well fitted curve in the direction sought with a large enough effect; inconclusive = small, poorly fitted or top-dose-only effect, or another doubt; inactive = no such curve, though single readings can be large; an effect the other way counts as inactive or inconclusive.

COc1ccc(C(=O)N2CCC3(CCN(Cc4nccs4)CC3)CC2)cc1 was read as VDR inhibitor 1.6% and KAT2A inh 7.6%.
Screening CCOc1ccccc1NC(=O)CSc1nc2ccccc2nc1Cc1ccc(C)cc1 returned VDR inhibitor -3.9% and KAT2A inh -8.0%.
For CCOC(=O)CN1C(=O)S/C(=C\c2ccc(-c3ccc(C(=O)O)c(Cl)c3)o2)C1=O the results were PI5P4Ka inh inconclusive, VDR inhibitor inconclusive, PLK1 PBD inh -22.8%, Rango release inh inconclusive, KAT2A inh inconclusive and Rango complex inh inconclusive.
For COc1ccc(C=C2SC(=S)NC2=O)c(OC)c1OC the results were PI5P4Ka inh -63.5*, VDR inhibitor -22.6%, PLK1 PBD inh -22.7%, Rango release inh inconclusive and Rango complex inh 0.7%.
Screening CC(=O)c1cc(Cl)ccc1OC(=O)c1ccco1 returned VDR inhibitor -11.7%, PLK1 PBD inh -10.1%, Rango release inh -5.1%, KAT2A inh -4.2% and Rango complex inh 0.5%.
COCCCNC(=O)c1cc(OC)c(OC)c(OC)c1 was read as PI5P4Ka inh -10.3, VDR inhibitor -13.4%, PLK1 PBD inh 29.9µM*, Rango release inh 11.6%, KAT2A inh -0.5% and Rango complex inh 0.9%.
`CC1CCN(S(=O)(=O)c2ccc3c(c2)N(CC(=O)NCCN(C)C)C(=O)CS3)CC1` gave VDR inhibitor -8.3% and KAT2A inh -5.7%.
For CC1CCC(NC(=O)CCS(=O)(=O)c2ccc3c(c2)NC(=O)CO3)CC1 (stereo not drawn) the results were PI5P4Ka inh -5.6, VDR inhibitor inconclusive, PLK1 PBD inh 16.8µM*, Rango release inh 25.6%, KAT2A inh -0.5% and Rango complex inh -1.7%.
`Cc1nn(CC(=O)NCc2ccc(N(C)C)cc2)c(=O)c2c(C)n(-c3ccc(Cl)cc3)nc12` gave VDR inhibitor 0.2% and KAT2A inh -1.8%.
For Cc1cccc(C)c1NC(=S)N/N=C1\CC2CC=CC12 (stereo not drawn) the results were PI5P4Ka inh -2.5, VDR inhibitor inconclusive, PLK1 PBD inh 15µM*, Rango release inh -4.6%, KAT2A inh -0.8% and Rango complex inh 1.3%.
`Cc1ccc(NC(=O)CN2C(=O)C(c3ccc(C)cc3)=NC23CCCCCC3)cc1` gave VDR inhibitor -7.4% and KAT2A inh -8.2%.
For Cc1ccc(NC(=O)CCCc2nnc3n(C)c(=O)c4sccc4n23)cc1F the results were VDR inhibitor 8.6% and KAT2A inh 1.4%.
For CCCN1C(=S)SC(C)(C)C1/[N+]([O-])=C/c1cccnc1 (stereo not drawn) the results were PI5P4Ka inh 1.6, VDR inhibitor -3.7%, PLK1 PBD inh 23.8µM*, Rango release inh 5.3%, KAT2A inh -1.6% and Rango complex inh 2.5%.
For O=[N+]([O-])c1ccc(NNC(=S)Nc2ccccc2)cc1 the results were PI5P4Ka inh inconclusive, VDR inhibitor 44.7µM*, PLK1 PBD inh inconclusive, Rango release inh inconclusive, KAT2A inh -9.5% and Rango complex inh -0.4%.
For Cc1nc2ccccn2c1C(=O)N/N=C/c1ccc([N+](=O)[O-])o1 the results were PI5P4Ka inh -55.8*, VDR inhibitor -26.0%, PLK1 PBD inh -28.4%, Rango release inh 5.7%, KAT2A inh -18.6% and Rango complex inh -1.8%.
